# GLA inh pH 4.5 – inhibitors of human alpha-galactosidase A at pH 4.5. P06280. purified enzyme, 4-MU-alpha-Gal fluorescence, pH 4.5. activity change, negative = inhibition, % at 105 µM. 230,000 tested, under 10 active
# Target sequence (P06280 whole entry, looked up): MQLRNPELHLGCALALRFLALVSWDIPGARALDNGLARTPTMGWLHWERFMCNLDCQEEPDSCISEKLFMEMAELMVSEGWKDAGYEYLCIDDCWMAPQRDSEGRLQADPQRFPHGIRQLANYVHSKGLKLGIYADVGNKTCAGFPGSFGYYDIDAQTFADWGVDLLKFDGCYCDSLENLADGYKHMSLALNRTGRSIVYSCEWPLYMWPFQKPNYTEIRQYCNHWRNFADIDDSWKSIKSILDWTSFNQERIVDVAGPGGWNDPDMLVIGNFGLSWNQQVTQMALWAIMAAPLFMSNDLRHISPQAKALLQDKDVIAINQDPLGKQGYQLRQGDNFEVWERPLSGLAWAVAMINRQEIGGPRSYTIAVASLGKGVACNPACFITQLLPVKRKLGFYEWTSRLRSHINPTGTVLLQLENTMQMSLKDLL
# GAA glycogen mod – GAA glycogen-cleavage inhibition or activation; P10253; recombinant GAA, glycogen substrate, Amplex Red glucose oxidase fluorescence; Potency, µM (series often up to 76.4 µM), most hits filed as inhibitors; 300,000 tested, 0.38% active;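 also: the screen sought inhibitors and activators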
#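 Recombinant human enzyme (4 nM); glycogen substrate; 37 C, 40 min, pH 5.0. Readout: coupled glucose oxidase/Amplex Red fluorescence.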
# GAA inh – alpha-glucosidase (human) inhibition | P10253 | purified human GAA, 4-MU-alpha-glucoside fluorescence | Potency, µM (top dose mostly 76.9 µM), usual class: inhibitors | 200,000 tested, 0.005% active
#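 Fluorescence at Ex 365/Em 440 nm from 4-methylumbelliferone reported enzyme activity after 20 min at room temperature. Reactions used 4 nM enzyme and 400 uM substrate at pH 5.0; curves fitted with the Hill equation.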
# aGlu spleen mod – inhibitors or activators of human alpha-glucosidase in spleen homogenate; P10253; human spleen homogenate, 4-MU-alpha-glucoside fluorescence; Potency, µM (highest dose often 79.9 µM), actives largely listed as inhibitors; 240,000 tested, 0.006% active; AID 2112
#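 Human spleen homogenate (1 ug) with 4-methylumbelliferyl-alpha-D-glucopyranoside (1 mM final) in 50 mM citrate/phosphate pH 5.0, 0.01% Tween-20; 40 min at 37 C. Stopped at pH 10; 4-MU fluorescence Ex 365/Em 440 nm; AC50 by Hill fit.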
# N370S GC – inhibitors or activators of N370S glucocerebrosidase for Gaucher disease | 330,000 tested, 0.092% active | N370S GC spleen homogenate, 4MU-glucoside fluorescence | Potency, µM (titrated, usually from 59.4 µM), usual class: inhibitors | AID 2101 | P04062
# aGal spleen mod – alpha-galactosidase A (human) modulation. P06280. human spleen homogenate, 4MU-alpha-Gal fluorescence, 40 min. Potency, µM (highest dose often 80 µM), most hits filed as inhibitors. 240,000 tested, 0.008% active. AID 2107
#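 Human spleen homogenate (1 ug) was the enzyme source, with 4-methylumbelliferyl-alpha-D-galactopyranoside (1 mM final) in pH 5.0 citrate buffer with 0.01% Tween-20. Compounds were titrated; after 40 min at 37C, NaOH/glycine stop, 4-MU fluorescence read; AC50 from Hill fits.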
# A number is an active result; . = inactive; ? = inconclusive; / = no result shown; ! = not active in a repeat; [ ] = remark or other dose. Only some compounds are listed: those with a hit (about 0.41% of all), similar ones and a draw of the others. Calls follow the shape of the dose curve; as a rule, active = well fitted curve in the direction sought with a large enough effect; inconclusive = small, poorly fitted or top-dose-only effect, or another doubt; inactive = no such curve, though single readings can be large; an effect the other way counts as inactive or inconclusive.
SMILES,GLA inh pH 4.5,GAA glycogen mod,GAA inh,aGlu spleen mod,N370S GC,aGal spleen mod
COc1cc(/C=N/Nc2nc3ccccc3[nH]2)cc(OC)c1O,.,20µM,.,.,.,.
Oc1ccc(-c2nc3ccccn3c2Nc2ccc3c(c2)OCCO3)cc1,/,12.6µM,/,/,/,/
Clc1cccc(Cl)c1/C=N\Nc1nccs1,.,28.2µM,.,.,.,.
Cn1c(=O)n2n(c1=O)[C@H]1[C@H](O)[C@H]3O[C@@H]3/C(=N/OC[C@@H](O)COCc3ccco3)[C@@H]1CC2,/,/,/,.[17.4 µM],.[12.8 µM],.[17.5 µM]
CCOc1ccc(S(=O)(=O)Nc2cc(Cl)ccc2O)cc1,.,28µM,.,.,.,.
COc1cc(/C=N/n2c(-c3ccccc3)n[nH]c2=S)ccc1O,.,?,.[15.4 µM],.,14µM,.
Oc1ccc(N2CCN(C(c3ccncc3)c3nnnn3C3CCCC3)CC2)cc1 (stereo unspecified),.,12.5µM,.,.,.,.
CN1CCc2cccc3c2[C@H]1Cc1ccc(O)c(O)c1-3,.,7.9µM,.[15.4 µM],.,.,.
COC(=O)c1cc(NCc2cccs2)ccc1N1CCOCC1,.,?,.,.,.,.
O=[N+]([O-])c1ccc(CSc2ncnc3c2ncn3C2OC(CO)C(O)C2O)cc1 (stereo unspecified),/,/,/,.,.,.
COC(=O)C1=C(C)N(Cc2ccccc2)[C@]23O[C@](C(=O)OC)(C(=O)N2C1c1ccccc1)C(c1ccccc1)C3C(=O)c1ccccc1 (stereo partly specified),/,/,/,.[17.4 µM],.[12.8 µM],.[17.5 µM]
O=C(O)/C=C/C(=O)Nc1ccc(C(=O)c2ccccc2)cc1,.,.,.,.,.,.
c1ccc(CN2CCC(Nc3nc(-c4cccs4)nc4ccccc34)CC2)cc1,.,.,.,.,10µM,.
COc1ccc(-n2sc3c(c2=S)-c2cc(OC)ccc2NC3(C)C)cc1,.,?,.,.,.,.
Oc1ccc(-c2csc(-c3ccccc3)n2)cc1O,.,11.1µM,.,.,.,.
O=C1c2c(O)cc(O)cc2O[C@H](c2ccc(O)c(O)c2)[C@H]1O,.,?,.[15.4 µM],.,.,.
CCCc1ccc2oc(C(=O)NCCN3CCCC(O)C3)c(C)c2c1 (stereo unspecified),/,/,/,/,15.8µM,/
C#CCOCCOCCOCCNc1nc(N2CCN(C(=O)CCCCCCCCCCNC(=O)[C@H](CO)n3cc(CCCSC)nn3)CC2)nc(N2CCN(C(=O)CCCCCCCCCCNC(=O)[C@H](CCCN=C(N)N)n3cc(C[C@@H](C)CC)nn3)CC2)n1,/,/,/,/,3.16µM,/
Cc1cc(Nc2nc3c(c(=O)n(C)c(=O)n3C)n2C)n(-c2ccc(Cl)cc2)n1,.,25µM,.,.,.,.
C/C(=N\NC(=O)c1ccccc1F)c1ccc2c(c1)Nc1ccccc1S2,.,25µM,.,.,.,.
C=CC[n+]1c(-c2ccc(OC)cc2)csc1NNC(=O)Nc1ccccc1,.,20µM,.,.,.,.
C=CCc1cccc(C=Nc2cc(Br)ccc2O)c1O,.,?,.,.,.,.
COc1ccc(S(=O)(=O)Nc2c(C(=O)O)[nH]c3ccccc23)c(OC)c1,.,3.52µM,.,.,.,.
O=C(NCCc1c[nH]c2ccccc12)c1ccccc1O,/,/,/,.,.,.
CC(C)c1ccc(/C=N/Nc2cc(N3CCOCC3)nc(N3CCOCC3)n2)cc1,.,.,.,.,.,.
SMILES,GLA inh pH 4.5,GAA glycogen mod,GAA inh,aGlu spleen mod,N370S GC,aGal spleen mod
COc1ccc(C2/C=C\CN(Cc3ccccc3)C(C)C(=O)N2Cc2ccc(F)cc2)cc1 (stereo unspecified),/,/,/,.,.,.
COC(=O)N[C@@H](/C=C/c1ccccc1)C[N+](=O)[O-],.,/,/,.,.,.
COc1cccc([C@@H]2Oc3ccc(OC)cc3C(=O)[C@H]2OC(=O)NS(=O)(=O)c2ccc(C)cc2)c1,.,/,/,.,.,.
COC(=O)c1cc(NS(=O)(=O)c2cccc(Cl)c2)ccc1N1CCOCC1,.,.,/,.,.,.
CC(C)CC1Nc2ccc(C(=O)NCCCN3CCCCC3C)cc2NC1=O (stereo unspecified),/,12.6µM,/,/,.,/
CC[C@H](C)[C@H](NC(=O)[C@H](Cc1ccc(O)cc1)NC(=O)[C@H](Cc1cnc[nH]1)NC(=O)[C@H](CCCNC(=N)N)NC(=O)[C@H](CC(C)C)NC(=O)[C@H](C)NC(=O)[C@H](CO)NC(=O)[C@H](Cc1ccc(O)cc1)NC(=O)[C@H](Cc1ccc(O)cc1)NC(=O)[C@H](CCCNC(=N)N)NC(=O)[C@H](C)NC(=O)[C@H](CCSC)NC(=O)[C@H](CC(=O)O)NC(=O)[C@H](CCC(=O)O)NC(=O)[C@H](C)NC(=O)[C@@H]1CCCN1)C(=O)N[C@@H](CC(N)=O)C(=O)N[C@@H](CC(C)C)C(=O)N[C@H](C(=O)N[C@H](C(=O)N[C@@H](CCCNC(=N)N)C(=O)N[C@@H](CCC(N)=O)C(=O)N[C@@H](CCCNC(=N)N)C(=O)N[C@@H](Cc1ccc(O)cc1)C(N)=O)[C@@H](C)O)[C@@H](C)CC,/,/,/,.,.,.
CCCOc1cccc(-c2nn(-c3ccccc3)cc2/C=C(\C#N)C(=O)NCCCn2ccnc2)c1,.,.,.,.,.,.
O=C(CN1CCOc2ccccc21)NCc1ccco1,.,.,.[15.4 µM],.,.,.
O=C1OC(O)C(C(Cl)Cl)=C1Cl (stereo unspecified),/,/,/,.,.,.
COc1ccc(OC)c(Cc2nnc(CCC(=O)NCc3ccc(C)s3)o2)c1,.,10µM,.,.,.,.
CCCCn1c(C)cc2cc(O)ccc21,.,32µM,.,.,.,.
C[C@H](Cc1ccc(O)c(O)c1)[C@@H](C)Cc1ccc(O)c(O)c1,.,/,/,.,.,11.2µM
Cc1c(N=Cc2ccc[nH]2)c(=O)n(-c2ccccc2)n1C,.,22µM,.,.,.,.
O=C(/C=C/Nc1ccccc1)c1ccccc1,.,.,.,.,.,.
O=S1(=O)N=C(Oc2cccc3ccccc23)c2ccccc21,.,25µM,.,.,.,.
COc1ccc(Nc2c3c(nc4ccc(C)cc24)CCC3)cc1,/,.,/,/,?,/
Oc1ccc(Nc2nc(-c3cccnc3)cs2)cc1,/,17.8µM,/,/,.,/
CC(=O)N[C@H]1CSSC[C@@H](C(=O)N2CCC[C@H]2C(=O)N2CCC[C@H]2C(=O)N[C@@H](CCCCN)C(=O)N[C@@H](CC(=O)O)C(N)=O)NC(=O)CNC(=O)[C@H](Cc2c[nH]c3ccccc23)NC(=O)[C@H](CCCNC(=N)N)NC(=O)[C@@H](Cc2ccc(Cl)c(Cl)c2)NC(=O)[C@H](Cc2cnc[nH]2)NC(=O)[C@H](CCC(=O)O)NC1=O,/,/,/,.,.,.
CC(=O)OC(C(=O)c1ccccc1)c1ccccc1 (stereo unspecified),/,/,/,.,.,.
Nc1ccc2nc(-c3cc(Cl)c(N)c(Cl)c3)[nH]c2c1,.,12µM,.,.,.,.

# Bioassay records from PubChem BioAssay.
